These results are taken from PubChem BioAssay (NCATS).

Values without a mark were called inactive. Results filed as inconclusive are left out. Activity calls are given as the source filed them. Unless noted, the call rests on the fitted dose curve; in most records, active means well fitted curve in the direction sought with a large enough effect; inconclusive means small, poorly fitted or top-dose-only effect, or another doubt; inactive means no such curve, though single readings can be large; an effect the other way counts as inactive or inconclusive. Where only a bound is given, the exact number is not on record here.

Assay [1] concerns the target Lysosomal acid glucosylceramidase (Homo sapiens) (UniProt P04062). Put plainly: Glucocerebrosidase-p2 (AID 348; in the data active means potency below about 10 µM; further: potency means the concentration at half of the fitted maximal effect). Particulars: purified GBA, blue fluorogenic substrate, 40 min. The essentials:
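Normal human glucocerebrosidase (0.2 nM) with blue fluorogenic substrate (80 uM final) in citrate/phosphate pH 5.9 with 10mM sodium taurocholate, 0.01% tween-20; 40 min RT, NaOH/glycine stop; fluorescence Ex 365/Em 440; AC50 from a titration from 0.6 nM upwards.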

Assay [2] in a line: AP1 Signaling Pathway (AID 357; active means well fitted curve in either direction with a large enough effect, not every such curve was filed as active;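 further: ME-180 reporter cells stimulated with EGF at its EC50 level; on the % scale 0 is the no-effect control and ±100 the full control effect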). As to conditions: ME-180 AP-1-bla reporter, EGF-induced, beta-lactamase ratio, 5 h; at 7.69 µM (top of the series) unless noted. An outline of the steps: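 First, ME-180 AP-1-bla cells were cultured overnight at 37 °C in low-serum Opti-MEM. Next, titrated compounds with EC50 EGF were incubated 5 hours. Finally, CCF4 was added for 2.5 hours and the 460/530 nm ratio recorded.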

The target of assay [3] is Cytochrome P450 1A2 (Homo sapiens) (UniProt P05177). Put plainly: p450-cyp1a2 (AID 410; calls by dose curve; further: potency means the concentration at half of the fitted maximal effect). Particulars: recombinant CYP1A2, luciferin-ME demethylation, luminescence; series mostly up to 57 µM. An outline of the steps: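 20nM CYP1A2, 100uM Luciferin-ME (=Km), 100mM KPO4; cpd 10 min RT; +NADPH regen, 60 min RT; stop/detect 20 min; luminescence. Normalized to furafylline 57 uM = full inhibition.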
Sequence of Cytochrome P450 1A2 (Homo sapiens) (P05177 whole entry, looked up): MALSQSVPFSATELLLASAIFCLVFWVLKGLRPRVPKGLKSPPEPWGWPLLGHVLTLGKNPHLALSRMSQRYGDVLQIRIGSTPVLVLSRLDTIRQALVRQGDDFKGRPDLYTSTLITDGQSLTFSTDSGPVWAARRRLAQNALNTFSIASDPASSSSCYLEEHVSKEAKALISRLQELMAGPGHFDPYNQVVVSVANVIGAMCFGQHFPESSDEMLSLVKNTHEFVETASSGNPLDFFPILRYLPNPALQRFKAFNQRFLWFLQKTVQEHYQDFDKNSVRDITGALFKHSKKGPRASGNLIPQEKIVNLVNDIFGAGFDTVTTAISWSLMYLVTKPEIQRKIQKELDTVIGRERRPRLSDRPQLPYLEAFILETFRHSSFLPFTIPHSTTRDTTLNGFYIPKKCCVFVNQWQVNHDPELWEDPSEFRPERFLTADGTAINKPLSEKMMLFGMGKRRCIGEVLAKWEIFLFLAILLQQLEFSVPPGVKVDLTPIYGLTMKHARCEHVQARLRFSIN

A short description of assay [4]: NFAT Signaling Pathway (AID 444; active means well fitted curve in either direction with a large enough effect, not every such curve was filed as active;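 further: carbachol stimulus at about its EC50 of 1 µM final; on the % scale 0 is the no-effect control and ±100 the full control effect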). Particulars: Jurkat NFAT-bla M1, carbachol, beta-lactamase ratio, 5 h; at 7.69 µM (top of the series) unless noted. The essentials:
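Read-out: CCF4 FRET ratio (460 nm/530 nm) after 1 h RT dye loading, used for %activity and AC50 from titration series. Cells: Jurkat NFAT-β-lactamase/M1 line, treated with compound plus 1 uM carbachol for 5 h, 37 °C.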

The target in assay [5] is Glucocorticoid receptor (Homo sapiens) (UniProt P04150). Put plainly: GR-GFP Redistribution (AID 450;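 active means compounds whose dose series gives a full or clear partial fitted curve of increased nuclear translocation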; further: potency means the concentration at half of the fitted maximal effect). Particulars: U2OS GR-GFP nuclear translocation, laser cytometry, 2 h.
Sequence of Glucocorticoid receptor (Homo sapiens) (P04150 whole entry, looked up): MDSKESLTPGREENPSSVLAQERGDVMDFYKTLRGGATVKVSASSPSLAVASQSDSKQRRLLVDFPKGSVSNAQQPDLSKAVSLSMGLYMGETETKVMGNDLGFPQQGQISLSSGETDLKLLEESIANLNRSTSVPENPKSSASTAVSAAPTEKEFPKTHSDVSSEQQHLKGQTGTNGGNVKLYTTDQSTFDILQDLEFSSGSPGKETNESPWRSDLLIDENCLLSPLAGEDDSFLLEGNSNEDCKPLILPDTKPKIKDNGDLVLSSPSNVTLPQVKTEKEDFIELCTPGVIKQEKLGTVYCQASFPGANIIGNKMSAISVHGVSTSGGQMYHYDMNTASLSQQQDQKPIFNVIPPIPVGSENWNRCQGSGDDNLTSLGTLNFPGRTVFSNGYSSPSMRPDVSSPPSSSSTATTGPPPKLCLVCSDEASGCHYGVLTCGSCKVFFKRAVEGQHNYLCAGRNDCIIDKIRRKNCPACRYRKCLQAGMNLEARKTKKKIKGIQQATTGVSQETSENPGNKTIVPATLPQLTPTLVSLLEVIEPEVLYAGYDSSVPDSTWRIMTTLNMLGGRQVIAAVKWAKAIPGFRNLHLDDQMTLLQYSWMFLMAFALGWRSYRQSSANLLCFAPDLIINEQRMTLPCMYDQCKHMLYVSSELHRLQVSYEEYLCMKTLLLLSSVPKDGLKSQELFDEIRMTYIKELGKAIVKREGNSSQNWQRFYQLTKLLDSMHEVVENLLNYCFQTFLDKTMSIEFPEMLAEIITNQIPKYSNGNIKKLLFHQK
For assay [6] the target is unchanged. Put plainly: GR-EFC Redistribution (AID 451; calls by dose curve; further: potency means the concentration at half of the fitted maximal effect). Particulars: CHO-K1 GR-EFC translocation, beta-gal luminescence, 2 h. The essentials:
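Translocation of GR-ED fusion to nuclear EA restores b-gal, read by luminescence after 1 h room-temperature detection. Engineered CHO-K1 biosensor cells, 1,000/well, exposed 2 h at 37 C to titrations up to 46 uM final.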

Assay [7] concerns the target 3',5'-cyclic-AMP phosphodiesterase 4B (Homo sapiens) (UniProt Q07343). Put plainly: qHTS Assay for Inhibitors of PDE-IV (AID 607; active means well fitted activation curve with a large enough effect in the main read-out, with a control signal flat, not every such curve was filed as active; further: % of control where 0% means no effect). Particulars: HEK293 ACTOne CNG channel cells, membrane potential fluorescence; series mostly up to 22.9 µM. An outline of the steps: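 HEK293 ACTOne cells with CNG channel (1000/well), endogenous PDE4; membrane potential dye, compounds up to 22.9 uM final. Fluorescence Ex 535/Em 590; RO 20-1724 (100 uM final) as reference.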

Assay [8] concerns the target Cytochrome P450 3A4 (Homo sapiens) (UniProt P08684). The assay is described as follows: qHTS Assay for Activators of Cytochrome P450 3A4 (AID 885). Further: nearly all actives have a fitted effect of over 65% in size. As to conditions: recombinant CYP3A4, Luciferin-PPXE luminescence, 60 min; series mostly up to 57.1 µM. The essentials:
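Human CYP3A4 dealkylates Luciferin-PPXE to luciferin, which luciferase detection converts to light. Substrate was at its KM (25uM), buffer 200mM KPO4, reaction 60 min at RT.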
For orientation: In qHTS, concentration-response curves come from the screen itself.

Assay [9] has as its target Dual specificity protein kinase CLK4 (Homo sapiens) (UniProt Q9HAZ1). The assay is described as follows: qHTS Assay for Inhibitors of CDC-like Kinase 4 (Kinase-Glo Assay) (AID 1770). Further: nearly all actives have a fitted effect of over 65% in size. Further: potency means the concentration at half of the fitted maximal effect. As to conditions: recombinant Clk4, Kinase-Glo ATP depletion luminescence; series mostly up to 66.7 µM. An outline of the steps: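 Clk4 25 nM, RS peptide 100 uM, ATP 1 uM, pH 7.5 Tris, 10 mM MgCl2, 2.5 mM DTT; 4.5 h RT; ATP depletion read by Kinase-Glo luminescence.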

Assay [10] shares this target. Put plainly: qHTS Assay for Inhibitors of CDC-like Kinase 4 (ADP-Glo Assay) (AID 1771). Further: nearly all actives have a fitted effect of over 70% in size. Further: potency means the concentration at half of the fitted maximal effect. As to conditions: recombinant CLK4, ADP-Glo luminescence; series mostly up to 80 µM. An outline of the steps:
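25 nM Clk4, 100 uM RS peptide, 1 uM ATP (final); 2 mM MgCl2, 0.5 mM EGTA, 2.5 mM DTT, 0.01% Triton X-100; 1 hr RT. ADP-Glo readout: ATP depletion 45 min, conversion/luciferase 30 min, luminescence.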

The target is the same in assay [11]. Put plainly: qHTS Assay for Inhibitors of CDC-like Kinase 4 (ADP-FP Assay) (AID 1795).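 Further: recombinant human CLK4 phosphorylating RS repeat peptide at 1 µM ATP; on the % scale 0 is the no-effect control and ±100 the full control effect; nearly all actives have a fitted effect of over 60% in size.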 As to conditions: Transcreener ADP fluorescence polarization; series mostly up to 50 µM. The essentials:
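Kinase activity was followed as ADP output, converted from fluorescence polarization with a calibration curve. Reactions ran one hour at low ATP (1 uM) with RS peptide substrate.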

Assay [12] deals with Ubiquitin carboxyl-terminal hydrolase 1 (Homo sapiens) (UniProt O94782). Put plainly: Inhibitors of USP1/UAF1: Pilot qHTS (AID 504865). Further: nearly all actives have a fitted effect of over 35% in size. Further: potency means the concentration at half of the fitted maximal effect. Particulars: purified USP1/UAF1, Ub-rhodamine cleavage fluorescence; series mostly up to 54.9 µM. An outline of the steps: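 Enzyme-free wells gave the negative control, while test wells held 1nM USP1/UAF1 preincubated with compound for 15 min at room temperature. Ub-Rho at 150nM final started the reaction, and fluorescence at 480/540 nm was recorded kinetically.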
Sequence of Ubiquitin carboxyl-terminal hydrolase 1 (Homo sapiens) (O94782 whole entry, looked up): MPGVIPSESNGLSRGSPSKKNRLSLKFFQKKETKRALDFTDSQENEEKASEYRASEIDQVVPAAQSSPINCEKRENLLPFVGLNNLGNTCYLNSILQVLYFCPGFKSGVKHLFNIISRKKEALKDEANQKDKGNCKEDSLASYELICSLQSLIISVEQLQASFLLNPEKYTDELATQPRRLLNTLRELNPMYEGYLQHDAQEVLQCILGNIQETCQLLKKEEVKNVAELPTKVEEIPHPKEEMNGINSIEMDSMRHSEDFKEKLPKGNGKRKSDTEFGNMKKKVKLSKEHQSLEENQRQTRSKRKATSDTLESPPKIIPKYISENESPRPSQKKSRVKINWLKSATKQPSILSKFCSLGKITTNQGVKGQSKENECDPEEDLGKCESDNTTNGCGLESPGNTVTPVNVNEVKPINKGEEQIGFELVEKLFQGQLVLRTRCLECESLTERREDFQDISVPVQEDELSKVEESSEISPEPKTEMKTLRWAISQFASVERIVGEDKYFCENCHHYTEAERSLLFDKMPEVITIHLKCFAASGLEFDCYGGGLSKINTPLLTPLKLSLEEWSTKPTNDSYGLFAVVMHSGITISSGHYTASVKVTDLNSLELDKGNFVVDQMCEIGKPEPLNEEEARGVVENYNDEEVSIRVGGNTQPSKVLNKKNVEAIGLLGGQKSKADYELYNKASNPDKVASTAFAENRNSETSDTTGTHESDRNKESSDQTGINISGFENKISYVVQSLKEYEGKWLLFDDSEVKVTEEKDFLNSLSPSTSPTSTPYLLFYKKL

Assay [13] in a line: Primary qHTS for small molecule stabilizers of the endoplasmic reticulum resident proteome: Secreted ER Calcium Modulated Protein (SERCaMP) assay (AID 1508630). Further: on the % scale 0 is the no-effect control and ±100 the full control effect. Particulars: SH-SY5Y GLuc-SERCaMP (Gaussia luciferase released on ER calcium loss) secretion, thapsigargin, luminescence; series mostly up to 38.4 µM. The essentials:
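The SH-SY5Y reporter protocol was run at 3 concentrations up to 38.3 uM (primary) or 11 concentrations (follow-up): 16 h compound, 100 nM thapsigargin for 4 h, then extracellular luciferase luminescence.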

The target in assay [14] is Mitogen-activated protein kinase 10 (Mus musculus) (UniProt Q61831). Put plainly: JNK3 AlphaScreen Assay (AID 530; active means well fitted curve in either direction with a large enough effect, not every such curve was filed as active;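 further: kinase came from lysate of stimulated human HepG2 cells; signal reports phosphorylation of biotinylated GST-cJun 1-79 at Ser73 with 10 µM ATP; on the % scale 0 is the no-effect control and ±100 the full control effect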). Particulars: JNK3 lysate, c-Jun phosphorylation; series mostly up to 57.1 µM. An outline of the steps:
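Kinase buffer: 20 mM Tris-HCl pH 7.6, 10 mM MgCl2, 1 mM DTT, 0.1 mM Na3VO4, 0.01% Tween-20; ATP 10 uM. Substrate biotin-GST-cJun(1-79), enzyme from activated HepG2 lysates. Detection by Ser73 phospho-antibody AlphaScreen.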
On the technique in general: In Alpha technology, singlet oxygen from a donor bead excites a nearby acceptor bead.

Assay [15] in a line: qHTS Assay for Identification of Small Molecule Agonists for Hypoxia Response Element Signaling Pathway (AID 914; active means well fitted activation curve with a large enough effect in the signal ratio, with a control signal flat, not every such curve was filed as active; the % refers to the signal ratio; further: potency means the concentration at half of the fitted maximal effect). As to conditions: ME-180 HRE-bla reporter, beta-lactamase ratio, CoCl2, 17 h; activation: active compounds read high. The essentials: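 qHTS titration; ME-180 HRE-bla cells; EC50 CoCl2 co-treatment, 17 h at 37 degrees Celsius; CCF4 dye, ex 405nm, em 460nm and 530nm; %Activity from ratio; AC50.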

Assay [16] can be described thus: Stat Signaling Pathway (AID 446; active means well fitted curve in either direction with a large enough effect, not every such curve was filed as active). As to conditions: ME-180 (cervical carcinoma) SIE beta-lactamase reporter, IL-6 stimulated, 5 h; at 7.69 µM (top of the series) unless noted. The essentials: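 Normalization used AC90 stimulation (300 pM IL-6) and AC90 inhibition (125 nM pan-JAK inhibitor at 40 pM IL-6). The underlying signal is SIE-driven beta-lactamase in ME-180 cells after 5 h IL-6 exposure with compound.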

The target of assay [17] is Cytochrome P450 2D6 (Homo sapiens) (UniProt P10635). Put plainly: qHTS Assay for Inhibitors and Substrates of Cytochrome P450 2D6 (AID 891). Further: potency means the concentration at half of the fitted maximal effect; nearly all actives have a fitted effect of over 60% in size. As to conditions: recombinant CYP2D6, luciferin-ME EGE luminescence; series mostly up to 57.1 µM. An outline of the steps: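 Luminescent read-out of luciferin formed by 5 nM human CYP2D6 demethylating 30 uM Luciferin-ME EGE (Km level) over 60 min at room temperature after NADPH regeneration addition. Data normalized to full inhibition by 1.43 uM quinidine.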
Sequence of Cytochrome P450 2D6 (Homo sapiens) (P10635 whole entry, looked up): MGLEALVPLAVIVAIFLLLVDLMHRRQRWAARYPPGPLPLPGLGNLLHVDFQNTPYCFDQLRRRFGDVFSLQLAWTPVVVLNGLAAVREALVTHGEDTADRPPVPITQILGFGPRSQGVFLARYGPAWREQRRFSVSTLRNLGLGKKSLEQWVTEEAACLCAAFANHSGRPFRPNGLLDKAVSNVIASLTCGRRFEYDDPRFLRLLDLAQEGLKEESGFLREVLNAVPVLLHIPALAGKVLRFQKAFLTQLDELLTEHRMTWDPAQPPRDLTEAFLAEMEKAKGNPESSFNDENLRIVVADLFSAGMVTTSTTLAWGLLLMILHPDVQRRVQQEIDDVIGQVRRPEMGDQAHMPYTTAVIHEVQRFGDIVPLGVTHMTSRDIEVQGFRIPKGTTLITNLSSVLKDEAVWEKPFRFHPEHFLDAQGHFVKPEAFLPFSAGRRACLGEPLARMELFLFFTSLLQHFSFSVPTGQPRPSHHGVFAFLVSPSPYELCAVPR

Sequence of Lysosomal acid glucosylceramidase (Homo sapiens) (P04062 whole entry, looked up): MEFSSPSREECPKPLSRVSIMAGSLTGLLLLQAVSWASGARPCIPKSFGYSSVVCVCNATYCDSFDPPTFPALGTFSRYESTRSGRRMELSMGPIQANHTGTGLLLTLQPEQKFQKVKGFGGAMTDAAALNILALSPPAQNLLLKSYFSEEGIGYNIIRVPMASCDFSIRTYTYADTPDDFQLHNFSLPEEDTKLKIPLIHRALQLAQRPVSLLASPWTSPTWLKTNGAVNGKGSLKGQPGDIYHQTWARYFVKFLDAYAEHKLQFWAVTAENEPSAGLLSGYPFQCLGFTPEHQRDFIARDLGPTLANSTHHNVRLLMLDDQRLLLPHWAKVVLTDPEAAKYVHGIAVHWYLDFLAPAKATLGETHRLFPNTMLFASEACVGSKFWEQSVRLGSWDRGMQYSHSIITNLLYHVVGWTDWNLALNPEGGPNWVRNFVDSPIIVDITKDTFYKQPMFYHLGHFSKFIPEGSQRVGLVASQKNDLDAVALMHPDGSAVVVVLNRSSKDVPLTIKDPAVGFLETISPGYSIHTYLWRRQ
Sequence of 3',5'-cyclic-AMP phosphodiesterase 4B (Homo sapiens) (Q07343 whole entry, looked up): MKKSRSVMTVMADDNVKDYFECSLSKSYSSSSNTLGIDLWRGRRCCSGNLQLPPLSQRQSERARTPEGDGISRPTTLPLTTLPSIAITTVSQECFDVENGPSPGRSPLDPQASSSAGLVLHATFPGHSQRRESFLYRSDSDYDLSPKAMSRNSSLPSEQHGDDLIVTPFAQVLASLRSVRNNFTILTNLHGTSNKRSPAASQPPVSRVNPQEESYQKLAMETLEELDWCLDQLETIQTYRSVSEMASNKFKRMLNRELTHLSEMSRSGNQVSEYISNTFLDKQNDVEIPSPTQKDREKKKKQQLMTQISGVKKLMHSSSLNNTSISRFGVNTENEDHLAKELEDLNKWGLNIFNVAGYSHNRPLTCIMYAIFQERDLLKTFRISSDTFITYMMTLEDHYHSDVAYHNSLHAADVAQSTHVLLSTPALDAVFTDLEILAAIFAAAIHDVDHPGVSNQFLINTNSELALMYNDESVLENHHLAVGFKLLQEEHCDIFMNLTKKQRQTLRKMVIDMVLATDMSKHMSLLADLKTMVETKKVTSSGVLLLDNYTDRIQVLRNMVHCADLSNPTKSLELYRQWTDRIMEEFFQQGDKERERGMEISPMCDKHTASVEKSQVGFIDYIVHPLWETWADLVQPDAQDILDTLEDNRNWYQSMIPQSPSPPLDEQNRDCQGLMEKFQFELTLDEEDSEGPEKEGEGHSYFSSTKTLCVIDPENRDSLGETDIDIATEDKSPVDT
Sequence of Cytochrome P450 3A4 (Homo sapiens) (P08684 whole entry, looked up): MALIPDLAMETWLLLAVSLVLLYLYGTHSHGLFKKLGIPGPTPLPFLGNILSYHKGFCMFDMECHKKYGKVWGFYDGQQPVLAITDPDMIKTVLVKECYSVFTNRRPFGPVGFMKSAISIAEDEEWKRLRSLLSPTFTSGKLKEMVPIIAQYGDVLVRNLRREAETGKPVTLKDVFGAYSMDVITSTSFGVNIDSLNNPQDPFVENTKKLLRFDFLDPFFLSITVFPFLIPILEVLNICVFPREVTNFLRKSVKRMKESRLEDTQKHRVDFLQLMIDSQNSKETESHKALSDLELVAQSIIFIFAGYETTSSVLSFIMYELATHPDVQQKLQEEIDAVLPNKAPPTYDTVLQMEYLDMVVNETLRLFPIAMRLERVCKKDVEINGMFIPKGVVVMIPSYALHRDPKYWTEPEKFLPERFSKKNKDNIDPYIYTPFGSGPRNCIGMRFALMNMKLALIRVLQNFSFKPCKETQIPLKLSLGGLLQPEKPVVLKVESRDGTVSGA
Sequence of Dual specificity protein kinase CLK4 (Homo sapiens) (Q9HAZ1 whole entry, looked up): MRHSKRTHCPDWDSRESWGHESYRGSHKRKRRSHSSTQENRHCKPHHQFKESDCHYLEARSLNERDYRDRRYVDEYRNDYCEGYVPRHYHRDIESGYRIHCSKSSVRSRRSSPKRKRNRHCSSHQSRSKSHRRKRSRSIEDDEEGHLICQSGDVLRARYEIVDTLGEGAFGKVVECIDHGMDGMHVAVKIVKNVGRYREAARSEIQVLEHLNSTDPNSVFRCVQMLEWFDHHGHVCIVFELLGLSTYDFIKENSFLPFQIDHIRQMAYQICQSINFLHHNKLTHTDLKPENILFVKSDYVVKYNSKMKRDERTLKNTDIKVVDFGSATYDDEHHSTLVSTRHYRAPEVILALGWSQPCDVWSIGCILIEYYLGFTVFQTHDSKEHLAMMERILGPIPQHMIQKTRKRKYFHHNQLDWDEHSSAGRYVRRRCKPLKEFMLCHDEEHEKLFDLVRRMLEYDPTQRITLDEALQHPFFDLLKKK

As to `Cn1cc(-c2nc3cnc(N4CCNCC4)nc3n(-c3ccccc3)c2=O)c2ccccc21`, the Potency was greater than 11.4 µM in assay [1], 15.8 µM (active) in assay [3], greater than 9.22 µM in [5] and greater than 46 µM in [6]. Also, the activity change, negative = inhibition was 22.4% in assay [2] and 24.6% in assay [4]. Also, the Potency entry in [7], in [8], in assay [9], in [10], in [11] and in [12] was “inactive” in each case. In addition, the result in assay [13] was inactive.

For `N#CCCn1c(=O)c(CCc2ccccc2)nc2cnc(Nc3ccccc3)nc21`, the Potency in [1] was greater than 11.4 µM; in assay [5], greater than 9.22 µM; in assay [6], greater than 46 µM. Further, the results for the activity change, negative = inhibition in assay [2] and in assay [4] were -27.7% and -25.2%, respectively. For the same compound, the Potency result in assay [3], in assay [14], in assay [7], in assay [8], in assay [9] and in assay [10] was “inactive” throughout. Also, the Potency entry in [11] and in assay [12] was “inactive” throughout. The outcome in assay [13] was inactive.

As for `CCNc1ncc2nc(-c3cc(F)cc(F)c3)c(=O)n(CCc3ccccc3)c2n1`, the Potency in assay [1] is greater than 11.4 µM; in assay [3], 25.1 µM (active); in [5] it was greater than 9.22 µM; in assay [6], greater than 46 µM; in assay [15], 1 µM (active); in assay [12] it was 20 µM (active). For the same compound, the activity change, negative = inhibition in [2] is 109% [activator] (active); in [4], 137% [activator] (active). In addition, the Potency result in assay [14], in assay [7], in [8], in assay [9], in assay [10] and in assay [11] was “inactive” throughout. The result in assay [13] was inactive.

For the compound `CNc1nc(-c2c(C)noc2C)nc2ccccc12`, the Potency in assay [1] is greater than 11.4 µM; in [3] it was 0.0501 µM (active); in assay [5] it was greater than 46 µM; in [6], greater than 46 µM; in assay [9] it was 17.8 µM (active); in assay [10], 20 µM (active). Further, the values for the activity change, negative = inhibition in assay [2] and in assay [4] were 5.72% and 8.72%, respectively. The activity, negative = inhibition in assay [16] was -5.04%. The Potency result in assay [14], in assay [7], in [8] and in assay [11] was “inactive” in each case. Moreover, the result in [13] was inactive.

As for `N#CCCn1c(=O)c(-c2ccccc2)nc2cnc(Nc3ccccc3)nc21`, the Potency in assay [1] is greater than 11.4 µM; in assay [3], 0.794 µM (active). The values for the activity change, negative = inhibition in assay [2] and in assay [4] were -19.8% and -16.9%, respectively. Moreover, in assay [16], the activity, negative = inhibition is -23.1%. Besides, the Potency entry in assay [14], in [9], in [10], in assay [11] and in [12] was “inactive” throughout. For the same compound, the result in [13] was inactive.

As for `CN(C)Cc1ccccc1-c1nccc(N(C)Cc2ccco2)n1`, the figures for the Potency in assay [1], in [3] and in assay [17] were greater than 11.4 µM, 7.94 µM (active) and 0.794 µM (active), respectively. Moreover, the activity change, negative = inhibition is -20% in assay [2] and -23.2% in assay [4]. Further, the activity, negative = inhibition in assay [16] was 0.0679%. For the same compound, the Potency entry in [14], in assay [8], in assay [9], in [10], in assay [11] and in [12] was “inactive” each time. Further, in [13], the result was inactive.
